According to PubChem BioAssay AID1159580 (chemical genetic matrix, 2015):
In all, about 5,500 compounds went through this assay and about 2,000 (36%) were called active. Roughly 18% stayed inconclusive and do not appear here. Rule as the data show it: active = normalized growth mostly below about 0.91 (no sharp cut-off); inconclusive = no clear call, values can overlap the other calls; inactive = mostly above about 0.92. Some of the results follow.

Test: chemical genetic growth profiling, strain panel (AID 1159580);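 also: tested at 20 µM; growth read once vehicle control cultures reached saturation at 30 °C; 1 = growth at the plate median or of vehicle wells; lower values mean less growth of the strain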
Details: growth OD
[1] = S. cerevisiae deletion strains, locus YAL013W, strain DEP1, stronger effect = lower value
[2] = S. cerevisiae deletion strains, locus YNL322C, strain KRE1, stronger effect = lower value

Measured: normalized growth

Nc1nc2c(ncn2C2C[C@H](O)[C@@H](CO)O2)c(=O)[nH]1 (stereo not given in full)
inactive: [1] 0.995 | S. cerevisiae deletion strains, locus YBR021W, strain FUR4, stronger effect = lower value 1 | S. cerevisiae deletion strains, locus YBR229C, strain ROT2, stronger effect = lower value 0.997 | S. cerevisiae deletion strains, locus YDL035C, strain GPR1, stronger effect = lower value 1.02 | S. cerevisiae deletion strains, locus YDL074C, strain BRE1, stronger effect = lower value 1.02 | S. cerevisiae deletion strains, locus YDL101C, strain DUN1, stronger effect = lower value 1 | S. cerevisiae deletion strains, locus YDL134C, strain PPH21, stronger effect = lower value 1.01 | S. cerevisiae deletion strains, locus YDL185W, strain tfp1, stronger effect = lower value 0.999 | S. cerevisiae deletion strains, locus YDR150W, strain NUM1, stronger effect = lower value 1.02 | S. cerevisiae deletion strains, locus YDR162C, strain NBP2, stronger effect = lower value 1 | S. cerevisiae deletion strains, locus YEL061C, strain CIN8, stronger effect = lower value 0.979 | S. cerevisiae deletion strains, locus YER155C, strain BEM2, stronger effect = lower value 0.994 | S. cerevisiae deletion strains, locus YER167W, strain BCK2, stronger effect = lower value 1.01 | S. cerevisiae deletion strains, locus YGL078C, strain dbp3, stronger effect = lower value 1 | S. cerevisiae deletion strains, locus YGL248W, strain PDE1, stronger effect = lower value 0.996 | S. cerevisiae deletion strains, locus YGR078C, strain PAC10, stronger effect = lower value 1 | S. cerevisiae deletion strains, locus YGR229C, strain SMI1, stronger effect = lower value 1.01 | S. cerevisiae deletion strains, locus YHR030C, strain SLT2, stronger effect = lower value 1.01 | S. cerevisiae deletion strains, locus YHR129C, strain ARP1, stronger effect = lower value 1 | S. cerevisiae deletion strains, locus YIL066C, strain RNR3, stronger effect = lower value 1.03 | S. cerevisiae deletion strains, locus YIL073C, strain SPO22, stronger effect = lower value 1.1 | S. cerevisiae deletion strains, locus YIL125W, strain kgd1, stronger effect = lower value 1.01 | S. cerevisiae deletion strains, locus YJL095W, strain BCK1, stronger effect = lower value 1 | S. cerevisiae deletion strains, locus YJL134W, strain LCB3, stronger effect = lower value 1 | S. cerevisiae deletion strains, locus YJL187C, strain SWE1 (second series), stronger effect = lower value 1.01 | S. cerevisiae deletion strains, locus YJR043C, strain POL32, stronger effect = lower value 1 | S. cerevisiae deletion strains, locus YJR075W, strain HOC1, stronger effect = lower value 0.992 | S. cerevisiae deletion strains, locus YKL009W, strain mrt4, stronger effect = lower value 1.02 | S. cerevisiae deletion strains, locus YKL068W, stronger effect = lower value 1.01 | S. cerevisiae deletion strains, locus YKL085W, strain MDH1 (second series), stronger effect = lower value 1.01 | S. cerevisiae deletion strains, locus YKL085W, strain MDH1, stronger effect = lower value 1.01 | S. cerevisiae deletion strains, locus YKL190W, strain CNB1, stronger effect = lower value 1 | S. cerevisiae deletion strains, locus YLR039C, strain RIC1, stronger effect = lower value 1.02 | S. cerevisiae deletion strains, locus YLR058C, strain SHM2, stronger effect = lower value 1 | S. cerevisiae deletion strains, locus YLR262C, strain YPT6, stronger effect = lower value 1.08 | S. cerevisiae deletion strains, locus YLR330W, strain CHS5, stronger effect = lower value 0.995 | S. cerevisiae deletion strains, locus YLR342W, strain FKS1 (second series), stronger effect = lower value 1.04 | S. cerevisiae deletion strains, locus YML016C, strain PPZ1, stronger effect = lower value 1.01 | S. cerevisiae deletion strains, locus YMR263W, strain SAP30, stronger effect = lower value 1.01 | S. cerevisiae deletion strains, locus YMR307W, strain GAS1, stronger effect = lower value 1.01 | S. cerevisiae deletion strains, locus YNL067W, strain RPL9B, stronger effect = lower value 1.01 | S. cerevisiae deletion strains, locus YNL128W, strain TEP1, stronger effect = lower value 1 | S. cerevisiae deletion strains, locus YNL153C, strain GIM3, stronger effect = lower value 1.01 | S. cerevisiae deletion strains, locus YNL233W, strain BNI4, stronger effect = lower value 1 | S. cerevisiae deletion strains, locus YNL250W, strain rad50, stronger effect = lower value 1.02 | S. cerevisiae deletion strains, locus YNL271C, strain bni1, stronger effect = lower value 1.02 | S. cerevisiae deletion strains, locus YNL298W, strain CLA4, stronger effect = lower value 1.03 | [2] 1 | S. cerevisiae deletion strains, locus YOL006C, strain TOP1, stronger effect = lower value 1.04 | S. cerevisiae deletion strains, locus YOR061W, strain CKA2, stronger effect = lower value 0.998 | S. cerevisiae deletion strains, locus YOR069W, strain VPS5, stronger effect = lower value 1 | S. cerevisiae deletion strains, locus YOR184W, strain ser1, stronger effect = lower value 1.02 | S. cerevisiae deletion strains, locus YPL055C, strain LGE1, stronger effect = lower value 0.976 | S. cerevisiae deletion strains, locus YPL241C, strain CIN2, stronger effect = lower value 0.98 | S. cerevisiae deletion strains, locus YPR141C, strain kar3, stronger effect = lower value 1.02 | S. cerevisiae strains, strain wild type, stronger effect = lower value 0.984
active: S. cerevisiae deletion strains, locus YCL029C, strain bik1, stronger effect = lower value 0.573 | S. cerevisiae deletion strains, locus YDL192W, strain arf1, stronger effect = lower value 0.179 | S. cerevisiae deletion strains, locus YDR101C, strain arx1, stronger effect = lower value 0.447 | S. cerevisiae deletion strains, locus YDR318W, strain mcm21, stronger effect = lower value 0.322 | S. cerevisiae deletion strains, locus YDR388W, stronger effect = lower value 0.162 | S. cerevisiae deletion strains, locus YDR502C, strain sam2, stronger effect = lower value 0.359 | S. cerevisiae deletion strains, locus YER110C, stronger effect = lower value 0.627 | S. cerevisiae deletion strains, locus YGL086W, strain mad1, stronger effect = lower value 0.357 | S. cerevisiae deletion strains, locus YGR135W, strain pre9, stronger effect = lower value 0.328 | S. cerevisiae deletion strains, locus YGR252W, strain gcn5, stronger effect = lower value 0.352 | S. cerevisiae deletion strains, locus YHR079C, strain IRE1 (second series), stronger effect = lower value 0.446 | S. cerevisiae deletion strains, locus YHR094C, strain hxt1, stronger effect = lower value 0.456 | S. cerevisiae deletion strains, locus YHR200W, strain rpn10, stronger effect = lower value 0.357 | S. cerevisiae deletion strains, locus YIR030C, strain dcg1, stronger effect = lower value 0.46 | S. cerevisiae deletion strains, locus YJL168C, strain set2, stronger effect = lower value 0.527 | S. cerevisiae deletion strains, locus YKR001C, strain vps1, stronger effect = lower value 0.189 | S. cerevisiae deletion strains, locus YLR102C, strain apc9, stronger effect = lower value 0.543 | S. cerevisiae deletion strains, locus YLR268W, strain sec22, stronger effect = lower value 0.406 | S. cerevisiae deletion strains, locus YLR371W, strain rom2, stronger effect = lower value 0.391 | S. cerevisiae deletion strains, locus YLR418C, strain cdc73, stronger effect = lower value 0.261 | S. cerevisiae deletion strains, locus YML032C, strain rad52, stronger effect = lower value 0.408 | S. cerevisiae deletion strains, locus YML124C, strain tub3, stronger effect = lower value 0.554 | S. cerevisiae deletion strains, locus YMR078C, strain ctf18, stronger effect = lower value 0.852 | S. cerevisiae deletion strains, locus YMR223W, strain ubp8, stronger effect = lower value 0.315 | S. cerevisiae deletion strains, locus YNL307C, strain MCK1, stronger effect = lower value 0.222 | S. cerevisiae deletion strains, locus YNR052C, strain pop2, stronger effect = lower value 0.137 | S. cerevisiae deletion strains, locus YOL012C, strain htz1 2.5 [resistant] | S. cerevisiae deletion strains, locus YOL147C, strain pex11, stronger effect = lower value 0.451 | S. cerevisiae deletion strains, locus YOR136W, strain idh2, stronger effect = lower value 0.531 | S. cerevisiae deletion strains, locus YOR144C, strain elg1, stronger effect = lower value 0.619 | S. cerevisiae deletion strains, locus YOR316C, strain cot1, stronger effect = lower value 0.416 | S. cerevisiae deletion strains, locus YPR119W, strain clb2, stronger effect = lower value 0.645 | S. cerevisiae deletion strains, locus YPR163C, strain tif3, stronger effect = lower value 0.37 | S. cerevisiae deletion strains, locus YPR167C, strain met16, stronger effect = lower value 0.33 | S. cerevisiae deletion strains, strain wtn01, stronger effect = lower value 0.229

O=c1[nH]c(=O)n([C@H]2C[C@H](O)[C@@H](CO)O2)cc1Br
inactive: [1] 1 | S. cerevisiae deletion strains, locus YAL040C, strain CLN3, stronger effect = lower value 1.08 | S. cerevisiae deletion strains, locus YDR363W, strain ESC2, stronger effect = lower value 1.01 | S. cerevisiae deletion strains, locus YER002W, strain NOP16, stronger effect = lower value 1.01 | S. cerevisiae deletion strains, locus YNL175C, strain NOP13, stronger effect = lower value 1 | S. cerevisiae deletion strains, locus YNL197C, strain WHI3, stronger effect = lower value 1 | S. cerevisiae deletion strains, locus YNL224C, strain SQS1, stronger effect = lower value 1 | [2] 1.02 | S. cerevisiae deletion strains, locus YOR083W, strain WHI5 (second series), stronger effect = lower value 0.991
